For 93 molecules, inhibition results are on record in PubChem BioAssay AID485317 (Broad Institute, 2010).

SMILES strings stand for the structures. The campaign covered roughly 290,000 compounds. About 11,000 (3.8%) were called active.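 Rule for the calls: active = mean replicate inhibition above about 79%, with every replicate also reaching it (limit read from the data); inconclusive = only one of the two criteria met; inactive = mean below limit and not every replicate reaching it.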 The list comes from a sample in which actives are over-represented; it also holds similar structures and randomly drawn compounds.

In this assay the target is FAD-linked sulfhydryl oxidase ALR (Homo sapiens) (UniProt P55789). The experiment in a line: ALR-catalysed DTT oxidation blockers – biochemical, H2O2 detection, HRP-luminol luminescence, single point, primary screen (AID 485317). The note with it: purified ALR, active compounds read high, concentration not given here.
FAD-linked sulfhydryl oxidase ALR (Homo sapiens), sequence (P55789 whole entry, looked up): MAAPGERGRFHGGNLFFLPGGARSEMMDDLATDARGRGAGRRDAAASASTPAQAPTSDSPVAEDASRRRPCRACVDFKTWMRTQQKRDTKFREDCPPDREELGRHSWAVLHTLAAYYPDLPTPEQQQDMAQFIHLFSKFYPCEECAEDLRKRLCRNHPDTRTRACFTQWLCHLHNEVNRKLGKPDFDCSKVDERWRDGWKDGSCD
By inhibition is commonly meant the drop in the measured response relative to a control, in per cent. On to `CC(=O)N1CC(=O)N(CC(=O)Nc2ccc(Br)cc2)C1=S`, for which the inhibition was 99.4% (active).
With `COC(=O)c1ccc(COC(=O)CNC(=O)c2cccc(OC)c2)o1` the figure was 0.754% (inactive).
With `C=CCn1c(CNC(=O)c2ccco2)nnc1SCC(=O)c1ccc(OC)cc1` the figure was 29.4% (inactive); with `CC1(c2nnc(Cc3ccccc3)o2)CC(c2ccccc2F)=NO1` (stereo not drawn), 1.62% (inactive); with `O=C(c1ccc(Cl)cc1)c1cnc(Nc2ccccc2)s1`, 24.8% (inactive).
As for `Cc1cccc(Nc2ccccc2C(=O)NCc2ccco2)c1C`, the figure is 98.6% (active); as for `O=C(O)CCC(=O)N(Cc1ccccc1)Cc1ccccc1`, -2.42% (inactive); as for `OC(COCc1ccco1)CN1CCN(c2ccccc2)CC1` (stereo not drawn), 74.6% (inactive).
Regarding `CC(=O)c1ccc(NC(=O)CSC(=S)N2CCCC2)cc1`, the inhibition was 92.8% (active).
Consider `Cc1ccc(-c2n[nH]c(=S)n2/N=C/c2cc3c(cc2[N+](=O)[O-])OCO3)cc1`, for which the inhibition is -5.58% (inactive).
As for `Cc1ccc(C2(C)NC(=O)N(CC(=O)N3CC(=O)Nc4ccccc43)C2=O)cc1` (stereo not drawn), the figure is 0.292% (inactive); as for `Cc1cccc(NC(=O)COC(=O)CCc2ccccc2)c1C`, -8.62% (inactive).
As for `COc1ccc(C)cc1NC(=O)CCCN1C(=O)NC(C)(C)C1=O`, the figure is 0.111% (inactive); as for `Fc1ccccc1-c1cc2cc3c(cc2cn1)OCO3`, 0.64% (inactive); as for `CNS(=O)(=O)c1cnccc1N1CCN(c2cccc(C)c2)CC1`, 98.6% (active).
As for `Cc1ccc(S(=O)(=O)NCCC(=O)NCc2ccc(Cl)cc2)cc1C`, the figure is -3.37% (inactive); as for `COc1ccccc1C(=O)OCC(=O)Nc1cccc(S(=O)(=O)NC2=NCCCCC2)c1`, 14.6% (inactive); as for `Cc1noc(C)c1S(=O)(=O)N(C)C[C@H]1Oc2ccc(NC(=O)C3CC3)cc2C(=O)N([C@H](C)CO)C[C@@H]1C`, 2.82% (inactive).
Consider `CCOC(=O)c1cccc(NC(=O)c2ccc(F)cc2F)c1`, for which the inhibition is 6.05% (inactive).
For the molecule `COc1ccc2nc3n(c(=O)c2c1)-c1cc(C)ccc1C(=O)NC3Cc1ccc(O)cc1` (stereo not drawn), the inhibition was -1.57% (inactive).
With `Nc1c(N(CCCO)C(=O)C2CCCC2)c(=O)[nH]c(=O)n1Cc1ccccc1` the figure was 2.17% (inactive); with `COCCn1c(C)cc(C(=O)CN2c3cccc4cccc(c34)S2(=O)=O)c1C`, -28.9% (inactive).
As for `COc1ccc(S(=O)(=O)N2CCN(CC(=O)N3CCOCC3)CC2)cc1OC`, the figure is -0.297% (inactive); as for `CCOC(=O)c1cc(C#N)c(N2CCCCC2)nc1-c1ccccc1`, 6.36% (inactive); as for `COc1ccccc1S(=O)(=O)NCc1ccc(C(=O)N(C)Cc2ccc(F)cc2)cc1`, -4.34% (inactive).
As for `CCCCN(C(=O)c1ccc2ccccc2c1)c1c(N)n(CCCC)c(=O)[nH]c1=O`, the figure is -4.16% (inactive); as for `COc1ccc(C2CC(c3cccs3)=NN2c2ccccc2)cc1` (stereo not drawn), 97.6% (active); as for `O=C1CSC(=S)N1c1ccc(O)cc1`, 91.3% (active).
Turning to `O=S(=O)(NCCS(=O)(=O)N1CCN(c2ccccc2)CC1)c1ccc(F)cc1`, the inhibition is -11.7% (inactive).
As for `CC(=O)NC1C(OCc2ccccc2)OC(COC(C)=O)C(OC(C)=O)C1OC(C)=O` (stereo not drawn), the figure is -6.67% (inactive); as for `CCOc1cc(/C=N/NC(=O)CN2CCCCC2)ccc1O`, 98.9% (active); as for `COc1cc(C2C(C(=O)c3cccs3)=C(O)C(=O)N2CCN2CCOCC2)ccc1OCCC(C)C` (stereo not drawn), -0.637% (inactive).
As for `Cn1c(=O)n(Cc2ccco2)c(=N)c2c3c(sc21)CCCC3`, the figure is 3.35% (inactive); as for `CC1(C)O[C@@H]2[C@H](O1)[C@@H](COS(=O)(=O)O)O[C@H]2n1ccc(=O)[nH]c1=O`, -0.754% (inactive); as for `CCOc1ccccc1NC(=O)CCc1ccc(C)o1`, 99.7% (active).
As for `O=C(NCCCc1ccccc1)C1CCC(=O)N(CCc2ccc(Cl)cc2)C1` (stereo not drawn), the figure is 0.977% (inactive); as for `CCOC(=O)c1cccc(NC(=O)CCc2nnc3ccc(N4CCOCC4)nn23)c1`, 26.9% (inactive).
Consider `O=C(Nc1ccccc1N1CCCC1)c1ccc(F)c(S(=O)(=O)N2CCOCC2)c1`, for which the inhibition was 43.8% (inactive).
As for `O=C(CC(=O)Nc1ccc(Cl)c(Cl)c1)N/N=C/c1ccc(O)cc1`, the figure is 98.1% (active); as for `CSc1nnc(NC(=O)c2nc(S(=O)(=O)Cc3ccc(C)cc3)ncc2Cl)s1`, 8.89% (inactive).
With `Cc1cc(N2C(=O)C(O)=C(C(=O)c3ccc(C)o3)C2c2ccc(OCc3ccccc3)cc2)no1` (stereo not drawn) the figure was 38.2% (inactive).
On to `O=C(O)c1ccccc1C(=O)Nc1nc(-c2ccccc2)cs1`, for which the inhibition was -5.73% (inactive).
With `O=C(CSc1ncnc2sccc12)N1CCN(C(=O)c2cccs2)CC1`, the inhibition is 3.8% (inactive).
On to `COc1ccc(OC)c(/C=C/C(=O)c2ccc3c(c2)OCO3)c1`, for which the inhibition is 3.84% (inactive).
As for `O=C(Nc1cc(S(=O)(=O)Nc2ccc(Cl)cc2)ccc1O)c1ccc(F)cc1F`, the figure is -4.12% (inactive); as for `O=C(CSc1ncn[nH]1)N/N=C/c1ccc(F)cc1`, -0.231% (inactive); as for `COc1cccc(NC(=O)C(Sc2nc3ccccc3c(=O)n2CC(C)C)c2ccccc2)c1` (stereo not drawn), -3.45% (inactive).
For `CC(=O)O[C@H]1CC[C@@]2(C)[C@@H](CC[C@@H]3[C@@H]2CC[C@]2(C)[C@@H](C(C)(C)O)C[C@@H]32)C1`, the inhibition is -2.24% (inactive).
As for `CC(OC(=O)CNC(=O)c1ccco1)C(=O)Nc1ccc(Cl)cn1` (stereo not drawn), the figure is -1.13% (inactive).
As for `COc1cc(C(=O)N(C)Cc2cccc(OC)c2OC)ccc1OCC(=O)Nc1cccc(C(F)(F)F)c1`, the figure is -114% (inactive); as for `CC(=O)Nc1ccc(NC(=O)CSCc2cnn(-c3ccccc3)c2-n2cccc2)cc1`, 98.3% (active).
With `CCN(/N=C/c1ccccc1)c1cc(=O)n(C)c(=O)[nH]1` the figure was -9.29% (inactive).
Take `Cc1ccc(NC(=O)c2cnc(SCC(=O)NCC3CCCO3)n(C)c2=O)cc1` (stereo not drawn): the inhibition is -10.7% (inactive).
With `O=C(Nc1ccc2c(c1)OCO2)C1CC1(Cl)Cl` (stereo not drawn) the figure was -6.35% (inactive).
Consider `Cc1ccc(C2C3=C(Nc4[nH]n(-c5ccccc5)c(=O)c42)c2ccccc2C3=O)cc1` (stereo not drawn), for which the inhibition is 87.2% (active).
Consider `CCn1nc(C(=O)NNS(=O)(=O)c2cc(/C=C/C(=O)O)cc(OC)c2OC)c2ccccc2c1=O`, for which the inhibition was 4% (inactive).
As for `Cc1ccccc1N1CC(C(=O)Nc2ccc3c(c2)OCO3)CC1=O` (stereo not drawn), the figure is -35.2% (inactive); as for `CCN(CC(=O)Nc1cccc(S(=O)(=O)N2CCCCC2)c1)Cc1ccccc1`, -23.2% (inactive).
As to `O=C(CCSc1ccccc1)N1CCN(c2ccccc2F)CC1`, the inhibition is -13.1% (inactive).
With `OC(COCC1COc2ccccc2O1)CN1CCN(c2ccc(F)cc2)CC1` (stereo not drawn) the figure was 81.2% (active); with `Cc1ccc(C(=O)NNC(=O)CSc2nnc3ccccn23)cc1`, -4.37% (inactive).
As for `Cc1cccc(NC(=O)c2ccc(S(=O)(=O)N(C)c3ccccc3)cc2)n1`, the figure is -13.4% (inactive); as for `Cc1ccc(C(=O)Nc2ccc3c(c2)OCCO3)cc1S(=O)(=O)N1CCOCC1`, -6.89% (inactive); as for `CCn1c(SCC(=O)Nc2ccc(S(=O)(=O)Nc3onc(C)c3C)cc2)nnc1-c1ccccc1`, 53.3% (inactive).
With `Nc1ccc(Nc2ccccc2)cc1` the figure was -2.25% (inactive); with `Cc1ccc(S(=O)(=O)N2[C@@H](c3ccccc3F)C(C(=O)O)=CC[C@H]2c2ccc(Cl)cc2)cc1`, 2.55% (inactive).
Regarding `CCC1S/C(=N/N=C/c2ccco2)NC1=O` (stereo not drawn), the inhibition is -6.96% (inactive).
As for `C=CCOc1ccc(/C=C/C(=O)OCC(=O)NC(C)c2ccc(F)cc2)cc1` (stereo not drawn), the figure is -7.12% (inactive).
With `COc1cc2ccccc2cc1C(=O)Nc1ccc(N2CCOCC2)cc1` the figure was -0.59% (inactive); with `CCOc1ccc(CCNC(=O)COC(=O)c2c(OC)cccc2OC)cc1OCC`, -5.28% (inactive).
As for `C=CCSc1nc2c(c(=O)[nH]c(=O)n2C)n1Cc1ccccc1`, the figure is -5.44% (inactive); as for `COc1ccc(OCC(=O)NNC(=O)c2ccc(-c3ccccc3)cc2)cc1`, 1.13% (inactive); as for `Cc1noc(C)c1NC(=O)Nc1ccc2c(c1)C(=O)N([C@H](C)CO)C[C@H](C)[C@@H](CN(C)S(=O)(=O)c1cn(C)cn1)O2`, -2.52% (inactive).
On to `CC(=O)Nc1ccc(NC(=O)CSc2nnnn2C2CCCCC2)cc1`, for which the inhibition is -20.6% (inactive).
With `COc1cccc(NC(=O)C(=O)c2cn(CC(=O)N3CCOCC3)c3ccccc23)c1` the figure was 4.42% (inactive); with `O=C(CNC(=O)Cc1ccccc1)N=Nc1c(O)[nH]c2ccc(Br)cc12`, 10.6% (inactive).
For `CC1CCCCC1NC(=O)/C(C#N)=C/C=C/c1ccccc1[N+](=O)[O-]` (stereo not drawn), the inhibition was 97.6% (active).
For `O=C(CCc1nc2sc3c(c2c(=O)[nH]1)CCCC3)NCC(=O)Nc1ccccc1Br`, the inhibition is 18.6% (inactive).
As for `COCCn1c(SCC(=O)Nc2ccccc2F)nc2c(c1=O)SCC2`, the figure is 23.5% (inactive).
As for `COc1ccccc1C(c1nnnn1CC1CCCO1)N1CCN(c2ccccc2)CC1` (stereo not drawn), the inhibition was 90.9% (active).
With `O=C(Cc1ccccc1)Nc1ccc(C(=O)Nc2ccccc2C(=O)O)cc1` the figure was 87.1% (active); with `CC(=O)Nc1ccc(NC(=O)COC(=O)c2ccccc2C(=O)c2ccccc2)cc1`, 0.353% (inactive).
On to `CCOC(=O)CSc1nc(C)cc2c1C(=O)OC2`, for which the inhibition was -5.37% (inactive).
With `O=C(CCNC(=O)c1ccccc1Cl)NN=Cc1ccco1` the figure was -3.45% (inactive); with `Cc1csc(NC(=O)CSc2nc(=O)cc(N)n2-c2ccc(F)cc2)n1`, 91.6% (active).
With `Nc1ccc(OCC(O)C[n+]2ccc(CCS(=O)(=O)[O-])cc2)cc1` (stereo not drawn) the figure was 98.1% (active); with `CCNc1nc(N)nc(-c2cc(Cl)ccc2OC)n1`, 4.24% (inactive); with `CCOC(=O)C1=C(COC(=O)[C@H](C)NS(=O)(=O)c2ccccc2F)NC(=O)NC1C` (stereo partly drawn), -1.62% (inactive).
With `Cc1cccc(NC(=O)CN2C(=O)CNC2=O)c1` the figure was -1.19% (inactive).
For `COc1ccc(-c2nn(-c3ccccc3)cc2/C=C\C(=O)Nc2ccc(C(=O)O)cc2)cc1`, the inhibition is -2.34% (inactive).
With `COC(=O)c1ccccc1NC(=S)NC(=O)c1ccccc1F` the figure was 97.1% (active).
With `O=C(Nc1cc(S(=O)(=O)N2CCCCC2)ccc1Cl)C1COc2ccccc2O1` (stereo not drawn) the figure was 0.363% (inactive); with `CCNc1nc(NCC)nc(N/N=C/c2ccc(O)c(OC)c2)n1`, 99.1% (active).
